PubChem BioAssay AID588689 (Southern Research Specialized Biocontainment Screening …, 2011)
About 1,000 (0.29%) of roughly 340,000 compounds were called active. No stated cut-off is given here; in the data, inconclusive means inhibition above about 29% without an active follow-up result; inactive means below that. Not all results are given here. Potency and affinity values are given separately.

Target: Genome polyprotein (Dengue virus type 2 (strain 16681-PDK53)) (UniProt P29991)
Test: Dengue-2 NS5 methyltransferase inhibitors, primary screen, biochemical, confirmation dose response (AID 588689)
Conditions: Dengue-2 NS5 methyltransferase capping enzyme assay, at 25 µM, stronger effect = higher value
[1] = measured here: pilot screen replicate inhibition

Chain of Genome polyprotein (Dengue virus type 2 (strain 16681-PDK53)) (P29991 whole entry, looked up): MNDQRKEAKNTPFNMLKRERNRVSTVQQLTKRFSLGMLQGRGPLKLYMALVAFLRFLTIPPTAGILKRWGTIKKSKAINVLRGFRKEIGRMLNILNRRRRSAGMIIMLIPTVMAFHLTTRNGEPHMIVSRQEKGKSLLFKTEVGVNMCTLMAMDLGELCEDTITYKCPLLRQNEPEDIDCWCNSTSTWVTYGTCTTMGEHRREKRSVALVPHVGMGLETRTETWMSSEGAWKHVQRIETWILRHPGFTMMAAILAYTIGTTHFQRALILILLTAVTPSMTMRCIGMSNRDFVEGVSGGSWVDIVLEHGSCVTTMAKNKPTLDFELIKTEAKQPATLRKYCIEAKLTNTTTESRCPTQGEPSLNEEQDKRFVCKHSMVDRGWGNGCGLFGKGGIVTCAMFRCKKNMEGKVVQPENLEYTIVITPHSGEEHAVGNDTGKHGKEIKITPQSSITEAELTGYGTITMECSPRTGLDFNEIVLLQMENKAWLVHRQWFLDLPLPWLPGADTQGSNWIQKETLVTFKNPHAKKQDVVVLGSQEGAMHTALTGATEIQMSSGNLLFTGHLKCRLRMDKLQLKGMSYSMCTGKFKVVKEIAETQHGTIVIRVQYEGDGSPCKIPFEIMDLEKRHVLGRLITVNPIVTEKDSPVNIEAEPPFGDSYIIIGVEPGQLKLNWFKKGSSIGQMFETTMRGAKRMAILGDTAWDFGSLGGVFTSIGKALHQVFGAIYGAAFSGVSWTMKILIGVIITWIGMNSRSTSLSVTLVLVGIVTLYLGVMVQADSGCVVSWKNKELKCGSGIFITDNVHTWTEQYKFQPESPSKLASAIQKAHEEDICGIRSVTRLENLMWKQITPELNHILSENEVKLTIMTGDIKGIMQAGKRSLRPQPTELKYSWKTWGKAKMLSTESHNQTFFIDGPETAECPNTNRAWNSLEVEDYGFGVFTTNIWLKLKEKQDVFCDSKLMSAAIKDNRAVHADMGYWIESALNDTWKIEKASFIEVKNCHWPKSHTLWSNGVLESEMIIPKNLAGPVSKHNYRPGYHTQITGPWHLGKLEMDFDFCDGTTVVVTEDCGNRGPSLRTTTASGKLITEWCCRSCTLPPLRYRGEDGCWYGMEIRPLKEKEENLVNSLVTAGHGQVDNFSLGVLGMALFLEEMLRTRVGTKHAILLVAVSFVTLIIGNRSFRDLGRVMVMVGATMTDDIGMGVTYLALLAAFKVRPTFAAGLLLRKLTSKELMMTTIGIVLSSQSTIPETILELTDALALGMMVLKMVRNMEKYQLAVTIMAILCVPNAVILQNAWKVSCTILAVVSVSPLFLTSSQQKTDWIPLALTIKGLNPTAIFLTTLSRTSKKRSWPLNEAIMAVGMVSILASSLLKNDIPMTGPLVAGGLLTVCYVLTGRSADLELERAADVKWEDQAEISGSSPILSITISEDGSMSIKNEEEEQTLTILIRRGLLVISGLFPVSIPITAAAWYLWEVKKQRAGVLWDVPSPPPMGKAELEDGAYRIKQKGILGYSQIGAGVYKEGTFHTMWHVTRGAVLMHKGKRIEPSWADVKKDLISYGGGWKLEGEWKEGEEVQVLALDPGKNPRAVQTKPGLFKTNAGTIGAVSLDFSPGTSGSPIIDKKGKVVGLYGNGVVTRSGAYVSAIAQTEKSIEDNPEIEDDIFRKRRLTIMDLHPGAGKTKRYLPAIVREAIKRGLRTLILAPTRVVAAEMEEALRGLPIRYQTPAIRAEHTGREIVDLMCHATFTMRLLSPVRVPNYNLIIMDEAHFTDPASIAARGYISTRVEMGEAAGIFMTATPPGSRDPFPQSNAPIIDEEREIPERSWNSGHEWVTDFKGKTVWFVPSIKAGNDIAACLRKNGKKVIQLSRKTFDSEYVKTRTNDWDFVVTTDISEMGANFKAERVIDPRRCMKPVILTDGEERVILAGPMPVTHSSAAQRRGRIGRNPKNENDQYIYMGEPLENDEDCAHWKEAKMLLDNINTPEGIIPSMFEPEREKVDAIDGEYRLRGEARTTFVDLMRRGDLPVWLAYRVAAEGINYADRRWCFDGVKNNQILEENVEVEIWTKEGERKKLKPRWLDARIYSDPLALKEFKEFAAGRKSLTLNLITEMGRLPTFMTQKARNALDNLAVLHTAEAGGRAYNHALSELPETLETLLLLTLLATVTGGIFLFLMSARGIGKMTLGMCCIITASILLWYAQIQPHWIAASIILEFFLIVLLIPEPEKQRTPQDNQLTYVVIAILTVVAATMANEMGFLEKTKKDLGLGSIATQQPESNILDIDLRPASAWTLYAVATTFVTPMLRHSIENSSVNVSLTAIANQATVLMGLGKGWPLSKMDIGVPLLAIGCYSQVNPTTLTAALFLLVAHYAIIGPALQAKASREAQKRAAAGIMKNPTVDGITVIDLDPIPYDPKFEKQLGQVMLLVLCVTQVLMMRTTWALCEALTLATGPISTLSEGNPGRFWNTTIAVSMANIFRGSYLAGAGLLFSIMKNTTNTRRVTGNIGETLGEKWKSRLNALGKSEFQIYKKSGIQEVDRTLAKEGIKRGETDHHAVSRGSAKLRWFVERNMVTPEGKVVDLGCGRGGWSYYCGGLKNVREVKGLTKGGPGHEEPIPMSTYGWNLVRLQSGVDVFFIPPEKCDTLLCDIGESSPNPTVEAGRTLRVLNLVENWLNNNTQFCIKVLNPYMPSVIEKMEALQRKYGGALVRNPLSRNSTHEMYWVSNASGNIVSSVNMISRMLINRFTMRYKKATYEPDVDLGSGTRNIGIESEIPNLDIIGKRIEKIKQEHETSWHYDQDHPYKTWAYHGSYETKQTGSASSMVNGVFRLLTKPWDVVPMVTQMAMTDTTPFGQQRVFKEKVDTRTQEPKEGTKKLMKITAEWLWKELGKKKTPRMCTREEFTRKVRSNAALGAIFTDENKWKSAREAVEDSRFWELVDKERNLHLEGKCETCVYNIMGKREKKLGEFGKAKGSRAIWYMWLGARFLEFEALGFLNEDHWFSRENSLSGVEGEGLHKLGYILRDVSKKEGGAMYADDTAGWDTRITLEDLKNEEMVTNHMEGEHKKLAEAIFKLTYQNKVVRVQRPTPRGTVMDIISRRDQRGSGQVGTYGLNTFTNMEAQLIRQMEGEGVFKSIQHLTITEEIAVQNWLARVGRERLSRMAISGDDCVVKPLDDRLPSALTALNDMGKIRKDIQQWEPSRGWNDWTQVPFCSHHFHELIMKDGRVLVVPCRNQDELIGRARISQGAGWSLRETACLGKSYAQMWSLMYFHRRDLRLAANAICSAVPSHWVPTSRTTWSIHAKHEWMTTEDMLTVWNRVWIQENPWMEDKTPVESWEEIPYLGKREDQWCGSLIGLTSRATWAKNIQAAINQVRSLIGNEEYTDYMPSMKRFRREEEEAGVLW

Row | SMILES | inhibition | inhibition [1]
1 | S=C(NCCc1c[nH]c2ccccc12)NC1CC1 | 2.32% (inactive) | 
2 | N#C/C(=C\c1ccc([N+](=O)[O-])cc1)C(=O)Nc1ccccc1O | 8.94% (inactive) | 
3 | Brc1ccc(-c2nnc3n2CCCCC3)cc1 | -4.77% (inactive) | 
4 | Cc1ccccc1CSCCNC(=O)COc1ccc(Cl)cc1 | -3.24% (inactive) | 
5 | Cc1occc1C(=O)NNC(=O)c1ccccc1[N+](=O)[O-] | 1.62% (inactive) | 
6 | CCC(=O)N1CCc2cc(Br)cc(S(=O)(=O)NCc3ccco3)c21 | 0% (inactive) | 
7 | O=C1OC(c2ccc(Cl)cc2)/C(=C(/O)c2ccccc2)C1=O (stereo not drawn) | 28.1% (inactive) | 
8 | CC(=O)C1=C(O)C(=O)OC1c1ccc(C)cc1 (stereo not drawn) | -9.38% (inactive) | 
9 | CC(=O)C1=C(O)C(=O)OC1c1ccc(Cl)cc1 (stereo not drawn) | -3.11% (inactive) | 
10 | O=C(O)c1ccccc1C(=O)c1ccc(Cl)cc1 | 1.15% (inactive) | 
11 | CC(=O)Nc1ccc(S(=O)(=O)N2CCC(N3CCCCCC3)CC2)cc1 | -3.4% (inactive) | 
12 | CCOc1ccc(NC(=O)C2=NN(c3ccccc3)C(=O)CC2)cc1S(=O)(=O)N1CCCCC1 | -4.38% (inactive) | 
13 | COc1cccc(N2CC(O)Cn3c2nc2c3c(=O)[nH]c(=O)n2C)c1 (stereo not drawn) | -3.08% (inactive) | 
14 | COc1ccc(NC(=O)c2ccc(S(=O)(=O)N3CC(C)OC(C)C3)cc2)cc1 (stereo not drawn) | 3.36% (inactive) | 
15 | CN(CC(=O)Nc1ccc(S(=O)(=O)N(C)C)cc1)Cc1ccc(C(F)(F)F)cc1 | 2.22% (inactive) | 
16 | COc1cc(CN(C)Cc2cccc3ccccc23)cc([N+](=O)[O-])c1O | 11.1% (inactive) | 0.595%
17 | O=[N+]([O-])c1cccc(C=Nc2cccc3ccccc23)c1O | 14.3% (inactive) | 
18 | Nc1ccc(-c2ccc(N)c([N+](=O)[O-])c2)cc1[N+](=O)[O-] | -9.54% (inactive) | 
19 | O=C(c1cc(O)c(O)c([N+](=O)[O-])c1)c1ccccc1F | -7.33% (inactive) | 
20 | Nc1ccc(N=Nc2ccccc2)cc1[N+](=O)[O-] | -3.11% (inactive) | 
21 | O=[N+]([O-])c1ccccc1N=Nc1ccc(O)cc1 | 0% (inactive) | 
22 | Cc1cc(Nc2ccccc2C(=O)O)n2ncnc2n1 | 6.29% (inactive) | 
23 | Cn1c(N)c(S(=O)(=O)N2CCN(c3ccccc3F)CC2)c(=O)n(C)c1=O | -7.15% (inactive) | 
24 | CC(C)CC(=O)Nc1ccc(C(=O)COC(=O)C2CCC2)cc1 | -0.65% (inactive) | 

Row | SMILES | inhibition | inhibition [1]
25 | O=C1C2C3C=CC(C4CC34)C2C(=O)N1Cc1ccco1 (stereo not drawn) | -2.18% (inactive) | 
26 | CSCCC(NS(=O)(=O)c1ccc(F)cc1)C(=O)NCc1ccc(S(N)(=O)=O)cc1 (stereo not drawn) | 3.04% (inactive) | 
27 | C=CCn1c(SCC(=O)NC2CCCC2)nnc1-c1ccncc1 | -3.89% (inactive) | 
28 | Cc1ccc(NC2=C/C(=N/S(=O)(=O)c3cccs3)c3ccccc3C2=O)cc1 | 1.1% (inactive) | 
29 | Cc1cc(C)c(S(=O)(=O)/N=C2\C=C(NS(=O)(=O)c3ccccc3)C(=O)c3ccccc32)c(C)c1 | 25.3% (inactive) | 
30 | CCc1ccc(S(=O)(=O)Nc2ccccn2)cc1 | -5.27% (inactive) | -6.09%
31 | Cc1ccc(S(=O)(=O)Nc2ccc3ncccc3c2[N+](=O)[O-])cc1 | -1.93% (inactive) | 
32 | Cc1ccc(S(=O)(=O)Nc2ccc3cc([N+](=O)[O-])ccc3c2[N+](=O)[O-])cc1 | -2.33% (inactive) | 
33 | CCc1ccc(S(=O)(=O)/N=C2\C=C(Nc3ccc(O)cc3)C(=O)c3ccccc32)cc1 | 8.96% (inactive) | 
34 | Cc1ccccc1NC1=C/C(=N\S(=O)(=O)c2cccs2)c2ccccc2C1=O | 63.2% (inactive) | 
35 | Cc1ccc(Nc2nnc(SC(C)C(=O)NCC3CCCO3)s2)cc1C (stereo not drawn) | 4.44% (inactive) | 
36 | CCc1ccc(N(C(=O)C(F)(F)F)C(C(=O)NC2CCCCC2)c2ccncc2)cc1 (stereo not drawn) | 0.69% (inactive) | 
37 | Cc1n[nH]c(C)c1CCCCOc1ccccc1[N+](=O)[O-] | -3.29% (inactive) | -1.21%
38 | CSc1nnc(C)c(=O)n1COC(=O)COc1ccccc1F | 9.2% (inactive) | 
39 | COc1ccc(CCn2c(C)c(C(C)=O)c3cc(OC(=O)c4ccco4)ccc32)cc1OC | -1.6% (inactive) | 
40 | COc1ccccc1-n1c(CNC(=O)c2ccc(S(=O)(=O)N3CCOCC3)cc2)n[nH]c1=S | -4.46% (inactive) | 
41 | C=C(C)CN1C(=O)c2ccccc2C1=O | 2.04% (inactive) | 
42 | CC(=O)N1N=C(c2ccc(C)o2)CC1c1ccc(Br)cc1 (stereo not drawn) | -4.86% (inactive) | 
43 | COc1cc2c(cc1OC)C(COc1cccc(C(F)(F)F)c1)NCC2 (stereo not drawn) | 6.97% (inactive) | 
44 | CCCCOc1ccc(C(=O)NCC(=O)NC2CC2)cc1 | 1.44% (inactive) | 
45 | CCOC(=O)c1nc[nH]c1C | -4.86% (inactive) | 
46 | Cc1ccc(S(=O)(=O)Nc2ccccc2-c2ccccc2)cc1 | -9.37% (inactive) | 
47 | CC(C)c1ccc(-c2csc3nc[nH]c(=O)c23)cc1 | -4.66% (inactive) | 
48 | CN1C/C(=N\S(=O)(=O)c2ccccc2)N(C)C1=O | -4.44% (inactive) | 

Row | SMILES | inhibition | inhibition [1]
49 | CC(=O)OC1(C)C=Cc2ccccc2C1=NS(=O)(=O)c1ccccc1 (stereo not drawn) | 4% (inactive) | 
50 | Cc1ccc(NC2=C/C(=N\S(=O)(=O)c3cccs3)c3ccccc3C2=O)c(C)c1 | 12.8% (inactive) | 
51 | Cc1ccc(S(=O)(=O)/N=C2\C=C(NS(=O)(=O)c3ccccc3)C(=O)c3ccccc32)c(C)c1 | 13.1% (inactive) | 
52 | Cc1ccc(S(=O)(=O)Nc2ccccc2C(N)=O)cc1 | -8.11% (inactive) | -8.21%
53 | COc1ccc(S(=O)(=O)/N=C2\C=C(Nc3ccc(O)cc3)C(=O)c3ccccc32)cc1 | 10.3% (inactive) | 
54 | O=[N+]([O-])c1cc(C(F)(F)F)ccc1-n1nnc2ccccc21 | 1.31% (inactive) | 
55 | Cc1cc2cc(CNC(=O)Nc3cccc(Cl)c3)ccc2n1C | 22.2% (inactive) | 
56 | COCCNc1nnc(SCC(=O)NC(=O)c2ccc(Cl)cc2)s1 | 2.89% (inactive) | 
57 | COc1ccc(OC)c(NC(=O)c2cccc(N3C(=O)C4C5CCC(C5)C4C3=O)c2)c1 (stereo not drawn) | -6.74% (inactive) | 
58 | CCOC(=O)CCC(NC(=O)CCC(=O)NC(CCC(=O)OCC)C(=O)OCC)C(=O)OCC (stereo not drawn) | -7.26% (inactive) | 
59 | O=C(CNC(=O)c1ccccc1F)NCCN1C(=O)S/C(=C\c2ccc3c(c2)OCO3)C1=O | -1.45% (inactive) | 
60 | O=C(c1ccc(CS(=O)c2ccc(F)cc2)o1)N1CCN(C2CCCCC2)CC1 (stereo not drawn) | -10.8% (inactive) | 
61 | Cc1[nH]c(=O)[nH]c(=O)c1CSc1nnc([C@@H](NC(=O)OC(C)(C)C)C(C)C)o1 | 0.56% (inactive) | 
62 | COC(=O)C(C(C)=O)C1=C/C(=N\S(=O)(=O)c2ccc(C)cc2)c2ccccc2C1=O (stereo not drawn) | -8.06% (inactive) | 
63 | Cc1ccc(S(=O)(=O)/N=C2\C=C(Nc3ccc(O)cc3)C(=O)c3ccccc32)cc1 | -0.74% (inactive) | 
64 | C/C(=N\NS(=O)(=O)c1ccc(C(C)(C)C)cc1)c1ccccc1 | -0.98% (inactive) | 
65 | CC(C)(C)c1ccc(S(=O)(=O)Nc2ccccn2)cc1 | 2.21% (inactive) | 
66 | O=C(CCN1C(=O)C2CC=CCC2C1=O)Nc1cccc(S(=O)(=O)N2CCCCC2)c1 (stereo not drawn) | 0% (inactive) | 
67 | NC(=O)CSc1nnc(-c2cccs2)n1-c1ccccc1 | -6.45% (inactive) | 
68 | COCCN(C(=O)COC(=O)CCSc1ccc(F)cc1)c1c(N)n(Cc2ccccc2)c(=O)[nH]c1=O | -5.13% (inactive) | 
69 | COC(=O)C1(C(=O)OC)C(C(=O)c2ccccc2)C1c1ccccc1 (stereo not drawn) | 5.57% (inactive) | 
70 | COc1cc(SC)ccc1C(=O)Nc1cccc(S(=O)(=O)NC2=NCCCCC2)c1 | -1.45% (inactive) | 
71 | COCCNC(=O)Nc1ccc2nc(-c3cccs3)c(-c3cccs3)nc2c1 | -17.7% (inactive) | 
72 | COc1ccc2nc3c(nc2c1)CCCC3 | -8.49% (inactive) | 

Row | SMILES | inhibition | inhibition [1]
73 | COc1ccc2nc3ccccc3nc2c1 | 18.8% (inactive) | 
74 | O=C(Nc1ccc(N2CCOCC2)cc1)Nc1ccc2nc(-c3ccco3)c(-c3ccco3)nc2c1 | 13.6% (inactive) | 
75 | CCc1nc2ccc(C(=O)NCCc3ccco3)cc2nc1CC | -11.5% (inactive) | 
76 | CCCNC(=O)c1ccc2nc(-c3ccccc3)c(-c3ccccc3)nc2c1 | -0.8% (inactive) | 
77 | O=C(Nc1ccc(N2CCOCC2)cc1)c1ccc2nc(-c3ccco3)c(-c3ccco3)nc2c1 | 3.24% (inactive) | 
78 | O=C(Nc1cccc(C(F)(F)F)c1)c1ccc2nc(-c3ccco3)c(-c3ccco3)nc2c1 | 21.6% (inactive) | 
79 | Cc1ccccc1NC(=O)Cc1cccs1 | -7.91% (inactive) | -5.49%
80 | COc1cc2c(cc1OC)CC(C(=O)NCc1ccccc1)NC2 (stereo not drawn) | -4.57% (inactive) | 
81 | O=C(C1CCCN(S(=O)(=O)c2ccccc2)C1)N1CCN(c2ccccc2)CC1 (stereo not drawn) | -6.74% (inactive) | 
82 | CCN(CC)C(=O)C1CCCN(C(=O)Nc2ccccc2)C1 (stereo not drawn) | -0.8% (inactive) | 
83 | CN(/N=C/c1ccc2c(c1)OCO2)c1ccccc1 | -8.15% (inactive) | 
84 | COc1cccc(-c2ncc3ccccc3c2COC(=O)c2cccs2)c1 | -7.94% (inactive) | 
85 | O=C(c1ccco1)N1CCN(S(=O)(=O)c2cccc(C(F)(F)F)c2)CC1 | 0% (inactive) | 
86 | O=C(O)c1ccc2nc(-c3ccccc3)c(-c3ccccc3)nc2c1 | -2.57% (inactive) | 
87 | O=C(c1ccccc1)c1ccc2nc(-c3ccco3)c(-c3ccco3)nc2c1 | 51.1% (inactive) | 
88 | O=C(c1ccc2nc(-c3ccco3)c(-c3ccco3)nc2c1)N1CCN(c2ccccc2)CC1 | 0% (inactive) | 
89 | COc1ccc(-c2nc3ccc(C(=O)NCCCN4CCOCC4)cc3nc2-c2ccc(OC)cc2)cc1 | -9.54% (inactive) | 
90 | O=C(NCCc1ccccc1)c1ccc2nccnc2c1 | 0% (inactive) | 
91 | Cc1nc2ccc(C(=O)O)cc2nc1C | -2.96% (inactive) | 
92 | O=C(Nc1ccccc1)c1ccc2nc(-c3ccco3)c(-c3ccco3)nc2c1 | 44.6% (inactive) | 
93 | CCc1nc2ccc(C(=O)NCc3ccco3)cc2nc1CC | -6.11% (inactive) | 
